Results from paper PMC5540273 (PLoS ONE, 2017).

What follows are compounds tested on FGR. Settings: concentration: 1 μM,replicates: in singlicate; n = 1.
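Also: KINOMEscan kinase panel screen.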

Compound	%Inh [%]
CN(C)CC(O)COc1ccc(Nc2nccc(-c3cnn4nc(N5CCOCC5)ccc34)n2)cc1 (centres unmarked) [GW767488]	93.5
Cc1cc2cn[nH]c2cc1-c1cccc2c(N)c(C(N)=O)nnc12	50
Nc1nc(Nc2ccccc2)cc(-c2ccc3c(N)n[nH]c3c2)n1 [GSK2225749]	0
Cl.Oc1cc(-c2nc(-c3ccccc3)[nH]c2-c2ccncc2)ccc1Cl [SB-386023]	56
C[C@@H](Oc1cc(-c2cnn(C3CCNCC3)c2)cnc1N)c1c(Cl)ccc(F)c1Cl	46
C=CC(=O)Nc1cc2c(Nc3ccc(F)c(Cl)c3)ncnc2cc1OCCCN1CCOCC1 [GW781483]	14
Cl.Cl.NC[C@H](CC1CCCCC1)NC(=O)c1cc(Br)c(-c2ccnc3[nH]ccc23)s1 [GSK1581427]	33
CC(C)Nc1cc(-c2ccc3c(N)n[nH]c3c2)nc(N)n1 [GSK2221681]	3
CCN(CC)CCCCNc1ncc2cc(-c3c(Cl)cccc3Cl)c(NC(=O)NC(C)(C)C)nc2n1	90.3
Cc1ccc2c(-c3ccncc3)c(-c3ccc(F)cc3)nn2c1.Cl [GW461484]	0
COc1ccc(C[C@@H](CN)NC(=O)c2cc(Br)c(-c3ccnc4[nH]ccc34)s2)cc1.Cl.Cl [GSK1389063]	53
C[C@H]1Oc2cc(cnc2N)-c2c(nn(C)c2C#N)CN(C)C(=O)c2ccc(F)cc21	33
CCN(CC)CCOc1ccc(Nc2ncc3cc(-c4c(Cl)cccc4Cl)c(=O)n(C)c3n2)cc1 [SB-601273]	100
NC(=O)c1cc(-c2ccccc2)cc2c(C3CCNCC3)c[nH]c12 [GSK301362]	14

These compounds were tested on FLT1. Settings: concentration: 1 μM,replicates: in singlicate; n = 1.

Compound	%Inh [%]
CN(C)CCOc1ccc(-c2cc(-c3c[nH]nc3-c3ccccn3)ccn2)cc1 [GW835314]	0
CC(C)N1C(=O)Cc2cc(Nc3ncc(C(F)(F)F)c(NCc4cccc(S(C)(=O)=O)c4)n3)ccc21	62
O=C(NCCNc1ccnc(NCc2ccc(F)cc2)n1)c1cc2ccccc2s1 [GSK1379944]	27
CCn1c(-c2nonc2N)nc2c(C#CC(C)(C)O)nc(OCCN)cc21.Cl.Cl [GSK902056]	16
Cc1occc1-c1nc(N)c(OC[C@@H](N)Cc2c[nH]c3ccccc23)cc1-c1cc2c(C)n[nH]c2cn1 [GSK1660450]	31
Cl.Cl.NC[C@H](Cc1ccc(C(F)(F)F)cc1)NC(=O)c1cc(Br)c(-c2ccnc3[nH]ccc23)s1 [GSK1487252]	62
C[C@@H]1CCN(C(=O)CC#N)C[C@@H]1N(C)c1ncnc2[nH]ccc12	0
CNC(=O)c1ccccc1Sc1ccc2c(/C=C/c3ccccn3)n[nH]c2c1	99.6
Cc1n[nH]c2ccc(-c3cc(OC[C@@H](N)Cc4ccccc4)cnc3-c3ccoc3)cc12.O=C(O)C(F)(F)F.O=C(O)C(F)(F)F [GSK507358]	2
O=C(NCCCN1CCOC1=O)c1cnc(NCc2cc(Cl)ccc2Cl)nc1NC1CCCC1	6
Cl.Cl.Nc1nc(-c2ccc3c(N)n[nH]c3c2)cc(N2CCCC(NC(=O)c3ccccc3)C2)n1 (centres unmarked) [GSK2286775]	16
Cc1cc(C(=O)Nc2ccc(Oc3ccc4nc(NC(=O)C5CC5)cn4n3)cc2)nn1-c1ccccc1	88
CN(C)CC(O)COc1ccc(Nc2nccc(-c3cnn4nc(N5CCOCC5)ccc34)n2)cc1 (centres unmarked) [GW767488]	11
Cc1cc2cn[nH]c2cc1-c1cccc2c(N)c(C(N)=O)nnc12	0
Nc1nc(Nc2ccccc2)cc(-c2ccc3c(N)n[nH]c3c2)n1 [GSK2225749]	10
Cl.Oc1cc(-c2nc(-c3ccccc3)[nH]c2-c2ccncc2)ccc1Cl [SB-386023]	2
C[C@@H](Oc1cc(-c2cnn(C3CCNCC3)c2)cnc1N)c1c(Cl)ccc(F)c1Cl	28
C=CC(=O)Nc1cc2c(Nc3ccc(F)c(Cl)c3)ncnc2cc1OCCCN1CCOCC1 [GW781483]	15
Cl.Cl.NC[C@H](CC1CCCCC1)NC(=O)c1cc(Br)c(-c2ccnc3[nH]ccc23)s1 [GSK1581427]	39
Cc1ccc(-n2nc(C(C)(C)C)cc2NC(=O)Nc2ccc(OCCN3CCOCC3)c3ccccc23)cc1 [GW839464]	67
CC(C)Nc1cc(-c2ccc3c(N)n[nH]c3c2)nc(N)n1 [GSK2221681]	18
CCN(CC)CCCCNc1ncc2cc(-c3c(Cl)cccc3Cl)c(NC(=O)NC(C)(C)C)nc2n1	99
Cc1ccc2c(-c3ccncc3)c(-c3ccc(F)cc3)nn2c1.Cl [GW461484]	5
COc1ccc(C[C@@H](CN)NC(=O)c2cc(Br)c(-c3ccnc4[nH]ccc34)s2)cc1.Cl.Cl [GSK1389063]	82
C[C@H]1Oc2cc(cnc2N)-c2c(nn(C)c2C#N)CN(C)C(=O)c2ccc(F)cc21	0
CCN(CC)CCOc1ccc(Nc2ncc3cc(-c4c(Cl)cccc4Cl)c(=O)n(C)c3n2)cc1 [SB-601273]	99
NC(=O)c1cc(-c2ccccc2)cc2c(C3CCNCC3)c[nH]c12 [GSK301362]	37
